The text below walks through data of the supplement of paper PMC10849652.

The full data set covers some 8,800 targets. This sample favours those with a hit. About 0.5% of all pairs of compound and target were hits. Unmarked numbers belong to inactive results.

UniProt P21580, sequence (P21580 whole entry, looked up): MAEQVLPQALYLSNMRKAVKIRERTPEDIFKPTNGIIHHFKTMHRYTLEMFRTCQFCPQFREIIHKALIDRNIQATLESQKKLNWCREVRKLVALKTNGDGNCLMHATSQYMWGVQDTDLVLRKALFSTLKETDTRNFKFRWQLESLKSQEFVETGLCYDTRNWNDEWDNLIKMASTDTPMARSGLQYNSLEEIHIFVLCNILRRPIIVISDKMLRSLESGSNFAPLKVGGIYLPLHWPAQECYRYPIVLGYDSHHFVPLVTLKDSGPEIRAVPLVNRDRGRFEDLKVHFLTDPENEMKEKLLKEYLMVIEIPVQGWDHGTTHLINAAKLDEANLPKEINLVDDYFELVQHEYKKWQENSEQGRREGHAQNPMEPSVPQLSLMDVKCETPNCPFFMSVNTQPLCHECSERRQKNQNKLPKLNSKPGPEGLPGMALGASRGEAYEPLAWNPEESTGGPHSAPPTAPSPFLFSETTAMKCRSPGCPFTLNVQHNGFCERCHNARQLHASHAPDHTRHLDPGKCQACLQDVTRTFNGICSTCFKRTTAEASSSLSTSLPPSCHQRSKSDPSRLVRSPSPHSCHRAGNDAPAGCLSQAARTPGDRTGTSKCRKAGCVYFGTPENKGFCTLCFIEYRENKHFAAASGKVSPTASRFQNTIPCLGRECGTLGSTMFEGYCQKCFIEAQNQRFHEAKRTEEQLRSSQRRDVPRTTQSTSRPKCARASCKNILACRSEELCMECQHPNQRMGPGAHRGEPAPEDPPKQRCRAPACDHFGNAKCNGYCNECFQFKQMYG
UniProt Q6N022, sequence (Q6N022 whole entry, looked up): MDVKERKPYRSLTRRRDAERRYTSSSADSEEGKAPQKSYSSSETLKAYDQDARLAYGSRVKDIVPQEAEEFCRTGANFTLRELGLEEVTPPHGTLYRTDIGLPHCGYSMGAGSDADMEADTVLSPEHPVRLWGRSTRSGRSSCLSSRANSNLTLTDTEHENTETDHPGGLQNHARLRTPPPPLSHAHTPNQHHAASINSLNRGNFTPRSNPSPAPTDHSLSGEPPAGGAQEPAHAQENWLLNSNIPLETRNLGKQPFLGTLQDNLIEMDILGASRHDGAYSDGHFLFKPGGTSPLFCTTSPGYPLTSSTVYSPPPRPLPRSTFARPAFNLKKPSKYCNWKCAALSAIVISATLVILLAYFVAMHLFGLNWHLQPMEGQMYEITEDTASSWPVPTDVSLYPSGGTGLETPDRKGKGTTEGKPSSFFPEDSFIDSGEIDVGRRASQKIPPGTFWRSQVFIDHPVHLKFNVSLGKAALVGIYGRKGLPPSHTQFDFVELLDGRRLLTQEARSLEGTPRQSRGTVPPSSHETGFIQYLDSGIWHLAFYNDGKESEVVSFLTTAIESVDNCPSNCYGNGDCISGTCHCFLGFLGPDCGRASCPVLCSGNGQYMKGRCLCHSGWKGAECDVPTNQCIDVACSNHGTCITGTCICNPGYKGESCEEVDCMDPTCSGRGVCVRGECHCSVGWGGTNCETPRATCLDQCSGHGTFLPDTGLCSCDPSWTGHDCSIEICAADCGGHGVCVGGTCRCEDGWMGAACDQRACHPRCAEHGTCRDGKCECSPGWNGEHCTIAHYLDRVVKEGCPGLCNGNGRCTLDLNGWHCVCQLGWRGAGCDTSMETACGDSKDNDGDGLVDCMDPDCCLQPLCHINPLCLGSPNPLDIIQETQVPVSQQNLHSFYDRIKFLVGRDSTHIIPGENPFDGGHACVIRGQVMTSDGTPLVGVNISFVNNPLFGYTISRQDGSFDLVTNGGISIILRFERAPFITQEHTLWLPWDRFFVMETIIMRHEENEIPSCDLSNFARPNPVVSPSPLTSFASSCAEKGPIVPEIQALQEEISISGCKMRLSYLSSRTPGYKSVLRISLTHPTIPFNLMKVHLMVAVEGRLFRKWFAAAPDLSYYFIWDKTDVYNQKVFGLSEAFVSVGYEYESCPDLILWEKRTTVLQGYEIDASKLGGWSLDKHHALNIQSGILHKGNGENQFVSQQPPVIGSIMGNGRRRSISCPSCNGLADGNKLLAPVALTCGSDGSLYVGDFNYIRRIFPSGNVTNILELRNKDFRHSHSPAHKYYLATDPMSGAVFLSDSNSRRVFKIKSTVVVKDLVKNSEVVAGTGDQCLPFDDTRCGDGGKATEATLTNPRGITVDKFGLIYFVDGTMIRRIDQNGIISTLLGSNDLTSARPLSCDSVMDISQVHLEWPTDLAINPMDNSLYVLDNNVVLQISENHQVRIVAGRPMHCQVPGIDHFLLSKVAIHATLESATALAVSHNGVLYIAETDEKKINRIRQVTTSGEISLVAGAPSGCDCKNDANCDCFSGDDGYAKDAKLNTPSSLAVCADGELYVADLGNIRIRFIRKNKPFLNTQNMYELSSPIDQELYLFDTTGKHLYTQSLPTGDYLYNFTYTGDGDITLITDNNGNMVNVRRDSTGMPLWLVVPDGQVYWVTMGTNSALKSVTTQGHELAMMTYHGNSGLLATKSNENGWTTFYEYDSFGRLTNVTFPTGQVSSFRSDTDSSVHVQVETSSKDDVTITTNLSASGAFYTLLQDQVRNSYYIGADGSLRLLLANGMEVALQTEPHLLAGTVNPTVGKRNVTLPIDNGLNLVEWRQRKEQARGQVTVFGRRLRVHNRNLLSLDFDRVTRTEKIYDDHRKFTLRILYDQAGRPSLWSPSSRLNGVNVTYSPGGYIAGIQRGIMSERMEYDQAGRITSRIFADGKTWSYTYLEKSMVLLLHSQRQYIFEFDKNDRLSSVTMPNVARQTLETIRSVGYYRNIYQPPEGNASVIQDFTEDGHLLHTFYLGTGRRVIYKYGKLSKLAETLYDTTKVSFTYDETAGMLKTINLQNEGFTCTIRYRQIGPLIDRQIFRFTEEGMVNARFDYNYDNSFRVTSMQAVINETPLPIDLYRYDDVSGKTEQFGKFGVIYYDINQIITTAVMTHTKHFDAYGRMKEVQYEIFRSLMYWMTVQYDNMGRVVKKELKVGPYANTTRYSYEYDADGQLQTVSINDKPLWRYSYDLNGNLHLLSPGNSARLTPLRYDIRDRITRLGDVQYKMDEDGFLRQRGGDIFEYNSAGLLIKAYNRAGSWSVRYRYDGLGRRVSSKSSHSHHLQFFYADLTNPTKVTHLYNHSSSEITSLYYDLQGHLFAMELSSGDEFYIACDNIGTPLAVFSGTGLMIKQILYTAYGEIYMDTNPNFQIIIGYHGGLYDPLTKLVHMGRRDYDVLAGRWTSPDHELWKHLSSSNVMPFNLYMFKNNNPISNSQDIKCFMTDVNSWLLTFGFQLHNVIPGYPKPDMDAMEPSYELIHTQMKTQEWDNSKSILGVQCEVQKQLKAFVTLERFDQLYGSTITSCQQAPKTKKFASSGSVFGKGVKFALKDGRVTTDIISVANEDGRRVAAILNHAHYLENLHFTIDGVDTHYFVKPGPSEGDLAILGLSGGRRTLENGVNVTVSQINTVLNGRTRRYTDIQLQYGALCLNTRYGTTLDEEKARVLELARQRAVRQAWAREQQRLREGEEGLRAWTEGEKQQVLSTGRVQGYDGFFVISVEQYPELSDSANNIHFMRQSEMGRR
UniProt Q04726, sequence (Q04726 whole entry, looked up): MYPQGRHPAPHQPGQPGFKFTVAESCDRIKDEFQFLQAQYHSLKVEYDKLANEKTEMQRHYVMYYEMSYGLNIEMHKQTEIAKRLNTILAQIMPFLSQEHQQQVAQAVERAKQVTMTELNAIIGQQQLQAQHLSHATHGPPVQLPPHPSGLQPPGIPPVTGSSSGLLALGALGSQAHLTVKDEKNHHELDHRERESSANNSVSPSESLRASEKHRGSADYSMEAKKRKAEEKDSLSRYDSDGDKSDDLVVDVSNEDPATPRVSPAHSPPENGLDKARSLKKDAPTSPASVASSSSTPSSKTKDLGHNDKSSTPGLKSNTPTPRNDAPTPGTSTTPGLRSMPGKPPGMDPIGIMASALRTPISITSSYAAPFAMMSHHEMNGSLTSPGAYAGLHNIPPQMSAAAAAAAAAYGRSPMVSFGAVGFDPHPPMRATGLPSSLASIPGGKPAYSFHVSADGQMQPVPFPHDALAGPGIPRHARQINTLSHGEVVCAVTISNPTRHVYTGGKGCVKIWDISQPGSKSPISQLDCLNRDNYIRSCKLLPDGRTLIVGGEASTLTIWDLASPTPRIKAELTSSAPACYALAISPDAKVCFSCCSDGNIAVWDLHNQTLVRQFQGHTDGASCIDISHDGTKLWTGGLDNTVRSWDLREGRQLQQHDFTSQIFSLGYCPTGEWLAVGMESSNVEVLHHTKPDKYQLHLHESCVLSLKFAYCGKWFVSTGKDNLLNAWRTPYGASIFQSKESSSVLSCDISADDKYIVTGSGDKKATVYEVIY
UniProt O60637, sequence (O60637 whole entry, looked up): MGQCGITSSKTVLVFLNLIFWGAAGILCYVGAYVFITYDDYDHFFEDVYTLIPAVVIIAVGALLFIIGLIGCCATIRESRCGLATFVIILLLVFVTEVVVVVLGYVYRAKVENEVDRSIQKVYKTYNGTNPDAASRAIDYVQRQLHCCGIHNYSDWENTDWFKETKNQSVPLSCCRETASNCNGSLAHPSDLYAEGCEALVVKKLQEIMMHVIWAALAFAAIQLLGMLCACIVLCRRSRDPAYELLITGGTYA
UniProt Q9H6P5, sequence (Q9H6P5 whole entry, looked up): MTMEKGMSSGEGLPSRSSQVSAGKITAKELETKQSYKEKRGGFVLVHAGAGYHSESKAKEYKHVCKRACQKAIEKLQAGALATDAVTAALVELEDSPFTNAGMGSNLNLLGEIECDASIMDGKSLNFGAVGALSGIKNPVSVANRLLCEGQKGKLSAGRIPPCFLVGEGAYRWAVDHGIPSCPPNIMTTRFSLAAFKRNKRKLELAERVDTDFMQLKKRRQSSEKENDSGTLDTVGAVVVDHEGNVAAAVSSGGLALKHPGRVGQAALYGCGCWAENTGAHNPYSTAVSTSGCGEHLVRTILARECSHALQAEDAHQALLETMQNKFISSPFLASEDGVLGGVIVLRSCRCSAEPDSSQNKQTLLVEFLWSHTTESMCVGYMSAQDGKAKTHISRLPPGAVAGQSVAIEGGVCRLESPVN
UniProt P62328, sequence (P62328 whole entry, looked up): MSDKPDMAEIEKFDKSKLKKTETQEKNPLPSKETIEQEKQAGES

Compound in the assay: CC1=CC=C(C=C1)SC2=C3C=C(SC3=CN=C2)C(=O)N
Briefly: log2 fold change, soluble protein after heating vs DMSO (PISA); higher = thermal stabilisation; K562 lysate, 10 uM; active = over 0.2 and 3.5 SD of the protein, either way, in both replicates (recomputed). In short, it runs like this:
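Following dounce homogenisation of K562 pellets in PBS pH 7.4 with 1 mM MgCl2, crude extract at 1 mg/mL protein was incubated for 30 min with 10 μM compound. Aliquots were then heated for 3 min over 48°C-58°C and pooled, NP-40 was added to 0.5% at 4°C, and soluble protein was recovered as the supernatant at 21,000xg for 90 min. Channel-sum-equalised TMTpro 16plex LC-MS/MS quantified this protein. Each value, from duplicates, is a log-two fold change in thermal stability relative to solvent controls.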
Regarding TMEM132A isoform 2 (UniProt Q24JP5), the log2 fold change was 0.019.

In the case of TASP1 (UniProt Q9H6P5), the log2 fold change is 0.067. In the case of TFPT (UniProt P0C1Z6), the log2 fold change is -0.06. For the target TPM3 isoform 3 (UniProt P06753), the log2 fold change was -0.032. Take UBR4 isoform 4 (UniProt Q5T4S7): the log2 fold change is 0.034. Turning to TNFAIP3 (UniProt P21580), the log2 fold change is 0.053. With TENM4 (UniProt Q6N022), the log2 fold change is -0.109. On to TEC (UniProt P42680), for which the log2 fold change was 0.143. On to TNIK isoform 5 (UniProt Q9UKE5), for which the log2 fold change is -0.136. For the target TUBB4A (UniProt P04350), the log2 fold change was -0.068.

Turning to TSPAN3 (UniProt O60637), the log2 fold change is -0.04.

Turning to TLE3 isoform 5 (UniProt Q04726), the log2 fold change was -0.035. Consider UBAP2L (UniProt F8W726), for which the log2 fold change is -0.025.

As for TCF4 (UniProt P15884), the log2 fold change is -0.035. For the target TRIM3 (UniProt O75382), the log2 fold change was 0.048. Consider TMSB4X (UniProt P62328), for which the log2 fold change is -0.064. As to UBN1 (UniProt Q9NPG3), the log2 fold change is 0.081. Turning to TCF20 (UniProt Q9UGU0), the log2 fold change was -0.166. With TEDC1 (UniProt Q86SX3), the log2 fold change was -0.024. As to U2AF1L5 (UniProt P0DN76), the log2 fold change was 0.011. With TMC1 (UniProt Q8TDI8), the log2 fold change was -0.045. Consider TUBGCP5 (UniProt Q96RT8), for which the log2 fold change is -0.118.

Take THAP9 (UniProt Q9H5L6): the log2 fold change is -0.087.
